From PubChem BioAssay
MITF primary – inhibitors of human MITF; 650,000 compounds, 0.91% hits; AlphaScreen MITF homodimerization, bead proximity signal; inhibition, % at 2.6 µM; O75030; in the data active = inhibition above about 50%
FBW7 act – activators of human E3 ligase FBW7; normalized activity (activation), % at 26.1 µM; AID 1259310; AlphaScreen FBW7–phospho-cyclin E peptide binding, activator screen; 650,000 compounds, 0.13% hits; Q969H0; in the data active = normalized activity above about 1.9%;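 also: purified mutant Fbw7 with reduced substrate affinity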
GPR151 ag – activators of human GPR151; Q8TDV0; PathHunter beta-arrestin GPR151 cells, luminescence; activation, % at 11.2 µM; 650,000 compounds, 1% hits; in the data active = activation above about 4.9%
Target sequence (Q8TDV0 whole entry, looked up): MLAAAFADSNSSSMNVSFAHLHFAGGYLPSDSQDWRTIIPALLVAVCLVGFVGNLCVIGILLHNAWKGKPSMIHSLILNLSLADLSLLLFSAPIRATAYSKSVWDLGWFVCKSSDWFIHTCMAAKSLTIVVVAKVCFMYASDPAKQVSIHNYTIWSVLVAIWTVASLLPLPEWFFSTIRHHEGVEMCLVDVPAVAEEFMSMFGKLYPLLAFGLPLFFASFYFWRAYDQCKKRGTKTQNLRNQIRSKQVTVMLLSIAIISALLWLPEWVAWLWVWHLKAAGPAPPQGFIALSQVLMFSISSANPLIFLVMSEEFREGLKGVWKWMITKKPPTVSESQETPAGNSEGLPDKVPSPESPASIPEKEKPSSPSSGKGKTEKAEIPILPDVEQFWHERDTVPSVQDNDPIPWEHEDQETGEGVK
TEAD-YAP inh – TEAD-YAP interaction inhibition; 640,000 compounds, 1.4% hits; inhibition, % at 9.12 µM; HEK-TIYL cells, TEAD-Gal4/YAP UAS-luciferase luminescence; in the data active = inhibition above about 32%
MITF confirm – human MITF inhibition, confirmation. shares compounds with MITF primary. AlphaScreen MITF homodimerization, biotin/His-MITF beads. inhibition, % at 2.6 µM. 4,700 compounds, 16% hits. AID 1259372;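 active = inhibition above a cutoff derived from the DMSO control wells, cut at about 28% in these data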;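 also: inhibitors lower the bead chemiluminescence by keeping MITF from dimerizing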
AlphaScreen DR – AlphaScreen optical interference, dose response counter-screen; shares compounds with MITF primary; AlphaScreen optical interference counterscreen, cell-free; 480 compounds, 6% hits; IC50, µM; AID 1259373; call rule not given here
AlphaScreen intf2 – AlphaScreen optical interference, counter-screen; shares compounds with MITF primary; inhibition, % at 2.6 µM; LysRS AlphaScreen counterscreen, signal interference, triplicate; 4,700 compounds, 7.6% hits;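 active = inhibition above a cutoff derived from the DMSO control wells, cut at about 30% in these data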
A number is an active result; – = inactive; · = no result shown. Only some compounds are listed: those with a hit (about 3.5% of all), similar ones and a draw of the others.

SMILES	MITF primary	FBW7 act	GPR151 ag	TEAD-YAP inh	MITF confirm	AlphaScreen intf2	others
O=C(CCCn1c(SCC(=O)NC2CCCC2)nc2ccccc2c1=O)NCCCN1CCOCC1	57	–	–	–	–	–
Cc1cccc(NC(=O)CSc2ncc(-c3ccccc3)[nH]2)c1	80.6	–	–	–	–	–
CC1CCCN(C(=O)C2CCN(Cc3ccccc3F)CC2)C1 (stereo unspecified)	67	–	–	–	–	–
CNC(=O)/C(C#N)=C/c1c(Oc2ccccc2Cl)nc2ccccn2c1=O	–	–	–	–	·	·
CC1=CC(C)(C)N(C(=O)CNCCCN2CCOCC2)c2cc(C)ccc21	55.9	–	–	–	–	–
COC(=O)c1ccccc1NC(=O)CNC(=O)c1cn(C)nc1OC	–	–	–	–	·	·
COc1cccc(Nc2nc(N3CCN(c4cccc(Cl)c4)CC3)nc3c2cnn3C)c1	–	–	–	–	·	·
CCOc1ccccc1OCC(=O)Nc1ccc2c(c1)OCO2	–	–	–	–	·	·
COc1ccc(C)cc1NC(=O)NCc1ccco1	–	–	–	–	·	·
CC(NC(=O)C1CCNCC1)c1ccccc1 (stereo unspecified)	51	–	–	–	–	–
COc1cccc(CN2CCN(Cc3cccc(Cl)c3)CC2)c1OC	73.1	–	–	–	–	–
COc1cc(/C=N\NC(=O)CN2CCN(C)CC2)cc2c1OCO2	51	–	–	–	–	–
CCOC(=O)c1c(NC(=O)C(C)Sc2nnc(CNC(=O)c3cccc(OC)c3)n2C)sc2c1CCCC2 (stereo unspecified)	–	–	–	–	·	·
FC(F)(F)c1ccccc1CN1CCN(Cc2cccnc2)CC1	83	–	–	–	–	–
O=C1C2C(C(=O)N1c1ccc(Br)cc1)N1CCCN1C2c1ccc(F)cc1 (stereo unspecified)	65	–	–	–	–	–
CC(CC(=O)Nc1cc([N+](=O)[O-])ccc1F)c1ccccc1 (stereo unspecified)	–	–	–	38	·	·
O=C1OC(c2ccc(Cl)c(Cl)c2)=N/C1=C\c1ccccc1	–	–	–	–	·	·
CCOc1cc(CN2CCN(C3CCCC3)CC2)ccc1OC	53.5	–	–	–	–	–
COc1ccccc1CN1CCN(C(=O)c2ccncc2)CC1	65	–	–	–	–	–
O=C(c1ccc([N+](=O)[O-])cc1)N1CCN(Cc2ccccn2)CC1	64.0	–	–	–	–	–
c1ccc(CN2CCN(C3CCCCC3)CC2)nc1	60	–	–	–	–	–
CC(C)(C)C(=O)CN1CCN(S(=O)(=O)c2cccc([N+](=O)[O-])c2)CC1	–	–	–	–	·	·
Cc1cccc(CN2CCN(C3CCC(C)CC3)CC2)c1 (stereo unspecified)	55	–	–	–	28	–	AlphaScreen DR=–
CN1CCN(Cc2c3ccccc3cc3ccccc23)CC1	76	–	–	–	–	–
COc1ccc(OC)c(CN2CCN(C(=O)c3cccc(Cl)c3)CC2)c1	66	–	–	–	–	–
SMILES	MITF primary	FBW7 act	GPR151 ag	TEAD-YAP inh	MITF confirm	AlphaScreen intf2	others
COC(=O)CCS(=O)(=O)c1ccc(C)cc1	–	–	–	–	·	·
COc1ccc(-c2cc(C(=O)Nc3ccccc3OC)c3ccccc3n2)cc1	–	–	–	–	·	·
c1cncc(CNc2nccc(NCCN3CCOCC3)n2)c1	–	–	–	–	·	·
COC(=O)Cn1cc(/C=C(/C#N)C(=O)Nc2ccccc2)c2ccccc21	–	–	–	–	·	·
c1nc(N2CCOCC2)c2sc3nc(N4CCCCC4)c4c(c3c2n1)CCCC4	–	–	–	–	·	·
Cc1cc(Nc2ccc(N3CCOCC3)cc2)nc(Nc2ncccn2)n1	–	–	–	–	·	·
Cc1cc(OCCOCCNC(C)(C)C)cc(C)c1Cl	–	–	–	–	·	·
Cc1ccc(NS(=O)(=O)c2cccc(C(=O)NNC(=O)NC3CCCCC3)c2)c(C)c1	71	–	–	–	–	–
CC(=O)N1CCC(=NNc2nc3ccccc3[nH]2)CC1	82	–	–	–	30	50
CN(CCc1ccccn1)Cc1c[nH]c2ccccc12	73.9	–	–	–	–	–
COc1ccc(N2C(=O)C3ON(c4ccc(Cl)cc4)C(c4cc(Br)ccc4O)C3C2=O)cc1 (stereo unspecified)	–	–	–	–	·	·
COc1ccccc1CN1CCN(Cc2ccc(OC)c(OC)c2)CC1	62	–	–	–	–	–
Cc1ccc(Nc2nc(-c3ccccn3)cs2)c(C)c1	51.2	–	–	57.2	–	39.0
CCCCC(CC)CNCC(O)COCc1ccc(OC)c(OC)c1 (stereo unspecified)	65	–	–	–	–	–
Cc1ccc2nc(C3CCN(S(=O)(=O)c4ccc5c(c4)OCCO5)CC3)[nH]c2c1	66	–	–	–	–	–
Cc1cc(=O)n(C)c(=O)n1CCCCCCN1CCOCC1	55	–	–	–	–	–
Fc1cccc(CN2CCN(Cc3ccc4ccccc4c3)CC2)c1	72	–	–	–	–	–
CCOCCc1nnc(NC(=O)CCSc2ccccc2)s1	–	–	–	–	·	·
O=C1C(=O)N(c2ccc(C(=O)O)c(O)c2)C(c2ccc(Br)cc2)/C1=C(\O)c1ccccc1 (stereo unspecified)	–	–	–	–	·	·
CCOC(=O)C(CC(C)C)N(Cc1ccccc1C)S(=O)(=O)c1ccc([N+](=O)[O-])cc1 (stereo unspecified)	–	–	–	–	·	·
O=C(Nc1ccc2oc(-c3cccnc3)nc2c1)C1CCCCC1	–	–	–	–	·	·
CCOC(=O)CNS(=O)(=O)c1ccc2[nH]cc(C(=O)O)c(=O)c2c1	52.4	–	–	–	–	–
CCn1c(=N)c(C(=O)NCCOC)cc2c(=O)n3cccc(C)c3nc21	–	–	–	–	·	·
COC(=O)c1c(NC(=O)CSc2nnc3cc(C)c4ccccc4n23)sc2c1CCCC2	–	–	–	–	·	·
Cc1ccc(C(C)C)cc1OCCOCCN1CCCC1	54.0	–	–	–	–	–
SMILES	MITF primary	FBW7 act	GPR151 ag	TEAD-YAP inh	MITF confirm	AlphaScreen intf2	others
CCCCC[C@H](O)/C=C/[C@H]1[C@H](O)CC(=O)[C@@H]1C/C=C\CCCC(=O)NCCCCCNC(=O)CCCCC1SC[C@@H]2NC(=O)N[C@H]12 (stereo partly specified)	123.6	·	–	·	124.1	100.6
COc1cc(C(=O)N2CCN(C(=O)c3ccccc3)CC2)cc(OC)c1OC	–	–	–	–	·	·
COCCCNC(=S)NNC(=O)c1cc2c(s1)CCCC2	–	–	–	–	·	·
Cc1cnc(CNc2cc(-c3ccccn3)nc(-c3ccccn3)n2)nc1	110	–	–	–	115	100
COc1ccc(CCNc2cc(NCCN3CCOCC3)ncn2)cc1	–	–	–	–	·	·
Cc1ccc(-c2nnc(NC(=O)C3CCCCC3)o2)cc1C	–	–	–	–	·	·
